Jurkat NFkB inh: lowers PMA/ionomycin-induced NF-kB signal in Jurkat cells; PMA/ionomycin-induced NF-kB luciferase reporter, luminescence; inhibition, % at 4 µM; actives 0.53% (n = 330,000); in the data active = inhibition above about 50%
Mdm2 MdmX PPI: disrupts the human Mdm2-MdmX interaction. actives 3% (n = 330,000). inhibition, % at 8 µM. O15151+Q00987. SaOS-2 split-luciferase Mdm2/MdmX complementation, luminescence;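 active = inhibition of at least 50% at 8 µM in the primary screen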
Target sequence (O15151 whole entry, looked up): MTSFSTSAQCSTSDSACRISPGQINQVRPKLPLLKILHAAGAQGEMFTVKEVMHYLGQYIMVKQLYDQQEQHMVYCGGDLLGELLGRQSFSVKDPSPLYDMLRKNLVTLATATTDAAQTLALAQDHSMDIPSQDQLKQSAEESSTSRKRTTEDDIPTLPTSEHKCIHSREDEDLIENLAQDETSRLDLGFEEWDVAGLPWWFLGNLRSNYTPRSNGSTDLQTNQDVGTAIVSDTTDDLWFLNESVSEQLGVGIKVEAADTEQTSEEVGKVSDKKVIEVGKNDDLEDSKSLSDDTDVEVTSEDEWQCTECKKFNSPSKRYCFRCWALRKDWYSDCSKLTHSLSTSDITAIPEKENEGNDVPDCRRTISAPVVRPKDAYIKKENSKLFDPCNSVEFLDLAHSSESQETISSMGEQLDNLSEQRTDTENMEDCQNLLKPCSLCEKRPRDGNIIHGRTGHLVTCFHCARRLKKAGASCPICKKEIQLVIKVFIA
Target sequence (Q00987 whole entry, looked up): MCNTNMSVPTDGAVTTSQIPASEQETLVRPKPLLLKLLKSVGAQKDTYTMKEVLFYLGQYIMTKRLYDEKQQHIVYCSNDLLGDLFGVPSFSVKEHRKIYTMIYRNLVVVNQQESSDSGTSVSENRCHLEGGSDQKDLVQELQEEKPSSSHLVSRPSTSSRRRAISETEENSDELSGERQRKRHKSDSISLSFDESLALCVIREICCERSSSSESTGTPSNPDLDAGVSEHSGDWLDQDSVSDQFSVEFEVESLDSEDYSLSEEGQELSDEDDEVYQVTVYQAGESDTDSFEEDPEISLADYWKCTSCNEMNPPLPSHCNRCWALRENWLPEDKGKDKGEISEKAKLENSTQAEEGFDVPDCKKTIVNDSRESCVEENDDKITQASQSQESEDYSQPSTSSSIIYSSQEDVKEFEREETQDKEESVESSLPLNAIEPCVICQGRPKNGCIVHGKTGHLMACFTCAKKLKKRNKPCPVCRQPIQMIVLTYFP
Beta cell apopt: blocks beta cell apoptosis; AID 435005; protection from apoptosis, % (no concentration beside the values); actives 0.8% (n = 300,000); INS-1E cytokine-induced death, ATP luminescence, 48 h; percent of positive-control rescue, neutral wells zero;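 active = Every replicate reaches about 75%, or at least half do and their mean reaches it too, limit read from the data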;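 note: 0% = cytokine-treated negative control wells and 100% = positive control rescue; higher means more ATP so stronger rescue from cytokine killing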
CSC inhib: cancer stem cell inhibition; cancer stem cell-like cells viability, luminescence; inhibition, % at 7.5 µM; actives 1.1% (n = 300,000); AID 2717; in the data active = inhibition above about 75%; tested in HMLE shEcad cells
697 NFkB inh: lowers PMA/ionomycin-induced NF-kB signal in 697 B cells; actives 0.33% (n = 330,000); 697 B-cell NF-kB luciferase reporter, 16 h; inhibition, % at 4 µM; AID 435022; in the data active = inhibition above about 35%
Gli-Sufu block: Gli-Sufu pathway antagonism; Sufu-KO-LIGHT fibroblasts, Gli luciferase reporter luminescence; inhibition, % at 5 µM; actives 0.74% (n = 340,000);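 active = inhibition above about 55%, limit read from the data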;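 note: 0% = DMSO-treated cells and 100% = wells with medium but no cells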
Active calls of the source: *; nt = no result given. This is a sample that favours compounds with a hit; in the whole collection about 4.5% have one here.

SMILES	Jurkat NFkB inh	Mdm2 MdmX PPI	Beta cell apopt	CSC inhib	697 NFkB inh	Gli-Sufu block
CC(C)c1ccc(NC(=O)c2snc3ccc(Cl)cc23)cc1	-122.1	-75.1	-4.9	79.5*	-128.0	-77.6
O=C(c1cn(-c2ccccc2)nc1-c1cccs1)N1CCOCC1	0.9	22.6	0.8	9.8	2.6	21.0
COc1cc(/C=c2\sc3n(c2=O)C(c2ccccc2)C(c2ccccc2)=NN=3)ccc1O (centres undefined)	-1.7	47.2	13.8	103.3*	22.2	-1.1
COc1ccc(S(=O)(=O)N2CCC3CC2c2cc(N4CCOCC4)ccc23)cc1 (centres undefined)	nt	nt	nt	nt	nt	-8.9
CCOC(=O)c1c(NC(=O)c2nn(CC)cc2Br)c(C#N)nn1-c1ccccc1	4.6	-29.4	11.8	1.4	-9.9	7.0
O=[N+]([O-])c1ccc(Sc2ccc(F)cc2)nc1	9.6	-17.7	-9.4	0.1	18.8	-2.4
N#Cc1ccccc1NC(=O)COC(=O)/C=C/c1ccc(S(=O)(=O)N2CCOCC2)cc1	1.7	3.8	-2.9	1.2	12.1	3.8
CC(NC(=O)C(=O)NCCN1CCN(C(=O)c2ccc([N+](=O)[O-])cc2)CC1)c1ccccc1 (centres undefined)	12.0	3.6	-0.8	nt	10.3	3.4
COc1ccc(-c2nn(-c3ccccc3)cc2C(=O)OCC(=O)c2ccc(C)c([N+](=O)[O-])c2)cc1	7.2	13.3	101.0*	39.4	5.2	5.3
Cc1ccc(C2(c3noc(CN4CCC(c5ccncc5)CC4)n3)CCCC2)cc1	10.9	-22.3	13.7	91.8*	-44.3	nt
COc1cccc(C(=O)Nc2ccc(C3CC3(Cl)Cl)cc2)c1 (centres undefined)	-138.5	-151.7	-7.6	91.0*	-146.4	-78.9
Cc1cc(C)nc(OC(=O)c2ccc(Cl)cc2Cl)n1	-22.3	9.0	85.1*	-10.2	-26.4	nt
O=C(O)c1cccc(N/N=C(\N=Nc2ccccc2)c2ccccc2)c1	-1.9	21.4	-0.7	88.1*	4.4	0.7
CCc1cc(-c2n[nH]c(C)c2Oc2ccc(C(C)C)cc2)c(O)cc1O	-0.8	0.7	-3.1	113.0*	-10.2	-1.0
CC(C)(c1ccccc1)c1ccc(OCCCN2CCNCC2)cc1	-31.4	46.7	9.3	79.9*	-29.6	22.7
Cn1nc(C(F)(F)F)c(/C=N/OC(=O)c2ccccc2)c1Cl	10.8	2.2	-7.2	10.8	11.7	4.3
CC(=NNC(=S)N1CCN(c2ccccn2)CC1)c1nccs1	nt	nt	nt	nt	nt	88.6*
CN(C)c1ccc(NC(=O)COC(=O)c2ccc3c(c2)OCO3)cc1	-0.3	-1.6	-5.1	-10.9	6.5	30.1
CC(=O)N1CCc2cc(S(=O)(=O)NCCC(=O)NCCc3ccc(Cl)cc3)ccc21	18.2	0.3	17.9	-5.9	-7.9	29.5
COc1ccc(-c2nnn(Cc3ccccc3F)n2)cc1	-103.9	-166.5	4.8	10.2	-143.8	3.2
CC(C)=CC1C(C(=O)NCCc2ccccc2)C1(C)C (centres undefined)	0.5	-3.2	-2.7	0.9	-7.2	4.0
COc1ccc2cc3cc(C(=O)NCCN4CCc5ccccc5C4)sc3nc2c1	-57.7	-60.6	4.1	-11.0	-81.9	-21.0
Cc1ccc(-c2nc(Nc3ccc(N4CCOCC4)cc3)c3ccccc3n2)cc1	-33.4	44.8	2.2	89.7*	-15.8	-18.7
Cc1nn(CC(=O)NCCCN2CCN(Cc3ccccc3)CC2)c(=O)c2cc(-c3ccccc3)nn12	4.0	30.9	9.7	-0.7	-3.0	34.5
Cc1ccc(C(=O)Nc2ncc(Cc3ccc(F)cc3)s2)o1	-26.1	-160.9	-1.1	120.1*	5.7	-24.5
SMILES	Jurkat NFkB inh	Mdm2 MdmX PPI	Beta cell apopt	CSC inhib	697 NFkB inh	Gli-Sufu block
CCCC(O)(c1ccc(Br)cc1)C(CN1CCOCC1)c1ccc(Cl)cc1 (centres undefined)	15.7	24.2	12.7	93.0*	-30.1	8.2
COc1ccc(Nc2nc(-c3ccccc3O)nc3ccccc23)cc1	7.9	24.4	21.0	80.6*	10.5	8.7
CCN(CC)CCn1c2c(c(SCC(=O)Nc3nccs3)nc1=O)CCCC2	18.2	18.3	-5.6	-3.5	13.2	11.4
O=C(COC(=O)c1cncc(Br)c1)NCc1cccs1	21.2	0.3	-6.3	-19.5	14.3	-10.9
COc1ccc(C(CCNCc2ccc(N(C)C)cc2)c2ccccc2)cc1 (centres undefined)	17.7	36.3	28.2	10.2	0.8	-20.3
Fc1ccc2nc(Nc3nc4c(F)cc(F)cc4s3)sc2c1	nt	nt	89.5*	49.5	nt	-2.1
COc1ccc(C(=O)NNc2ccccc2)cc1OC	10.4	-23.8	-9.2	82.9*	24.8	-1.2
CCC(C)NC(=O)c1ccc(NC(=O)CC2SC(N3CCCC3)=NC2=O)cc1 (centres undefined)	7.7	26.6	-3.2	-1.0	21.3	-13.5
COc1ccc(N(C(=O)CCl)C(C(=O)NCCc2ccccc2)c2cccs2)cc1Cl (centres undefined)	nt	nt	98.5*	109.0*	nt	95.7*
Cc1c(NC(=O)C(C)OC(=O)CCc2c[nH]c3ccccc23)c(=O)n(-c2ccccc2)n1C (centres undefined)	-0.2	-31.3	0.1	-2.2	5.2	9.7
COc1cc(/C=C/C(=O)c2ccc(NS(=O)(=O)c3ccc(C)cc3)cc2)cc(OC)c1O	nt	nt	-18.6	80.0*	nt	9.6
O=C(Nc1cccs1)Nc1c(F)c(F)cc(F)c1F	-4.0	11.3	-0.7	-4.4	22.3	9.7
COC(=O)c1cc(S(=O)(=O)N2CCCC2=O)c(Cl)cc1Cl	-2.6	10.5	2.2	-6.7	-8.5	2.2
Cc1ccc(-c2nc(Nc3cccc(O)c3)c3ccccc3n2)cc1	-9.5	20.6	-0.2	111.7*	-6.0	3.5
O=C(/C=C/c1cccc(Br)c1)c1ccc2c(c1)OCO2	8.8	43.0	-2.8	77.7*	18.4	5.2
O=C(Nc1ccc(OCc2ccccc2)cc1)c1cccs1	-74.6	-112.9	5.1	80.3*	-77.7	-58.6
COc1cccc(CN(C)C(=O)c2ccc(NS(=O)(=O)c3ccc(F)cc3)cc2)c1OC	-5.8	-23.6	nt	9.7	-20.9	0.0
CCOC(=O)C1=C(COC(=O)C(C)(C)Oc2ccc(Cl)cc2)NC(=O)NC1C (centres undefined)	16.0	19.7	-6.7	nt	17.2	-13.0
CCCOC(=O)c1ccc(Oc2c(-c3ccc(OC)cc3O)n[nH]c2C)cc1	1.4	32.4	-7.1	131.6*	0.6	-88.7
C=CCn1cccc(/C=C/C(=O)c2ccc(C(C)(C)C)cc2)c1=S	nt	nt	1.2	110.6*	nt	-2.5
CC1=CC(C)(C)N(S(=O)(=O)c2ccc(F)cc2)c2ccc(C)cc21	49.3	47.5	13.0	87.2*	-50.5	0.1
CCOC(=O)c1nn(-c2ccc(F)cc2)c(-c2ccccc2)c1C(=O)c1ccccc1	-12.5	-6.9	23.7	78.3*	1.5	3.2
CCCCNc1c(-c2cccc(SC3CCCCC3)c2)nc2ccc(Cl)cn12	2.8	-12.9	nt	3.9	-13.5	4.1
CN(Cc1cn(C)nc1-c1ccccc1F)CC1CCCCO1 (centres undefined)	1.4	2.4	2.3	-11.7	17.4	13.6
CCN(CC)CCNCc1ccc(-c2ccc(Cl)cc2)o1	-1.0	5.0	-3.3	78.8*	-4.3	5.7

Screening results (PubChem BioAssay)
